# Reference: PubChem BioAssay
# Several values for one entry are separate records, joined by “and”; a condition that tells them apart may be missing. Identical values can stand only once. Unmarked numbers belong to inactive results.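 How the source made its calls: active means inhibition at or above 50% relative to wild type and mutant plate controls; inactive means inhibition below 50%.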
# Test: inhibitors of Chlamydomonas gravitaxis, primary screen, whole organism, Chlamydomonas reinhardtii, WT vs cilia-less mutant, absorbance, 96-well (AID 463189);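 further: 0% = wild type cc124 cells in DMSO and 100% = ciliumless bld1 mutant cells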
# Details: OD600 absorbance, 2 days, at 10 µM, active compounds read high
row,Structure (SMILES),inhibition
1,C[C@@H]1O[C@H](C[N+](C)(C)C)CS1,4.65%
2,CN1C2CCC1CC(OC(c1ccccc1)c1ccc(Cl)cc1)C2 (stereo unspecified),11.8%
3,CCCN(CCC)C1CCc2cccc(O)c2C1 (stereo unspecified),1.17%
4,C=CCN1C[C@@H](C)N([C@H](c2ccc(C(=O)N(CC)CC)cc2)c2cccc(OC)c2)C[C@@H]1C,-6.39%
5,COc1ccc2c(c1OC)C(=O)O[C@H]2[C@@H]1c2cc3c(cc2CCN1C)OCO3,-6.11%
6,CCCN1CCC[C@@H](c2cccc(C#N)c2)C1,9.39%
7,C[N+]1(C)C2CCC1CC(OC(=O)C(CO)c1ccccc1)C2 (stereo unspecified),-0.808% and 1.27%
8,CCCN(CCC)CCc1ccc(O)c(O)c1,0.931%
9,CCN(CC)c1ncnc2c1ncn2[C@@H]1O[C@H](COP(=O)(O)OP(=O)(O)C(Br)(Br)P(=O)(O)O)[C@@H](O)[C@H]1O,-12.6%
10,CN(N=O)c1cc(O)ccc1O,2.32%
11,CC(C)CC(NP(=O)(O)O[C@@H]1O[C@@H](C)[C@H](O)[C@@H](O)[C@H]1O)C(=O)NC(Cc1c[nH]c2ccccc12)C(=O)O (stereo partly specified),5.76%
12,CC(=O)NCCc1c[nH]c2ccccc12,7.09%
13,NC1CCc2cc(O)c(O)cc2C1 (stereo unspecified),-5.92%
14,C[N+]1(C)C2CCC1CC(OC(=O)c1c[nH]c3ccccc13)C2 (stereo unspecified),8.92%
15,N#CC(C#N)=Cc1ccc(O)c(O)c1,1.54%
16,CCCN(CCC)[C@@H]1CCc2cccc(O)c2C1,-6.71%
